Our source for the AC50 values is PubChem BioAssay AID463198 (Broad Institute, 2010).

Molecules are shown by their SMILES. The list shows a part of the results. Values without a mark were called inactive. Calls of active or inactive are those of the source.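 The calls were made as follows: active = fitted AC50 no greater than ten times the top concentration tested (cut at about 17 µM in these data); inconclusive = flat fit with 30 to 70% signal change, or an unreliable fit; inactive = AC50 beyond ten times the top concentration tested.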

This assay is described as follows: compound competition with acridine orange for DNA – biochemical, fluorescence polarization, cell-free, counter-screen for LANA–histone interaction inhibitor project, dose response (AID 463198). The following applies: acridine orange-DNA binding. (Fluorescence polarisation rises when a labelled molecule tumbles more slowly, as on binding a larger partner.)
Consider `Cc1nn(C)cc1N1C(=O)c2cccc3c(N)ccc(c23)C1=O`, for which the concentration at half-maximal activity (AC50) is 4.91 µM (active).

For `O=S(=O)(Nc1cc(Cl)ccc1N1CCOCC1)c1ccccc1Cl`, the AC50 was above 35 µM.

Take `CN1C(=O)c2cccc3c(N)ccc(c23)C1=O`: the AC50 is 7.65 µM (active).

For `COc1ccc(C2C=C(c3ccc(Br)cc3)Nc3nc(NS(C)(=O)=O)nn32)cc1` (centres undefined), the AC50 is above 35 µM.

Broadly, the AC50 is the concentration giving half of the maximal activity seen.
